The results in this text go back to the supplement of paper PMC10338343.

± gives the standard deviation. The full ranking holds about 5,500 sequences; the median of “pre-steady-state target cleavage rate” is about 0.1, and the highest 2% start at about 0.64. The entries come from a sample that favours the highest values as a whole.

For this experiment, the system named is MIWI (PIWIL1) piRISC loaded with piRNA #2 (30 nt). Kind of experiment: pre-steady-state target cleavage rate (min^-1); MIWI and MILI are mouse PIWI proteins and EfPiwi is from a freshwater sponge; tags in brackets are library labels; higher = faster piRNA-guided slicing of the target. To be noted: guide: piRNA #2 5'p-UUAGGUAACCCAGUAGAUCCAGAGGAAUUC; auxiliary factor: 500 nM mouse GTSF1. The gist of the method: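 Cleave-'n-Seq used a transcribed, DNA-blocked target RNA library at 0.1 nM and active affinity-purified piRISC with one synthetic guide at 1 nM, with or without 500 nM GTSF1 partner protein, in HEPES–potassium acetate buffer at 33 °C for 0–8 or 0–960 min. Uncleaved targets were sequenced and normalised to depth and to weakly complementary targets, and three trials were pooled with k3 capped at 0.0001 min^-1. The pre-steady-state cleavage rate was estimated by a burst-and-steady-state fit.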
In the case of CUAUUCCUCAGGAUCUACUGGGUUACGUAA, the “pre-steady-state target cleavage rate” value came out at 0.499 ± 0.073.

Take GAAUUCCUCUGGAUCUACUGGGUUUGGUAA: the “pre-steady-state target cleavage rate” value was found to be 0.244 ± 0.061.

Regarding CUAUAUCCUCUGGAUCUACUGGGUUACCUAA, the “pre-steady-state target cleavage rate” value worked out at 0.352 ± 0.071.

Turning to CAUUUCCUCUGGAACUACUGGGUUACCUAA, the “pre-steady-state target cleavage rate” value worked out at 0.612 ± 0.044.

As for CAAUUCCUCUGGAUCUACAGGGUUUCCUAA, the “pre-steady-state target cleavage rate” value worked out at 0.178 ± 0.026.

Turning to CUUAAGGACGGGAUCUACUGGGUUACCUAA, the “pre-steady-state target cleavage rate” value is 0.0681 ± 0.038.

Regarding CAAUUCCUCUCGUUCUACUGGGUUACCUAA, the “pre-steady-state target cleavage rate” value is 0.82 ± 0.071.

Regarding CUAUUCCUCUGGAUACUACUGGGUUACCUAA, the “pre-steady-state target cleavage rate” value was 0.422 ± 0.056.

Turning to CAAUUCCUCUCGAUGUACUGGGUUACCUAA, the “pre-steady-state target cleavage rate” value amounted to 0.672 ± 0.056.

As for CUAUACCUCAGGAUCUACUGGGUUACCUAA, the “pre-steady-state target cleavage rate” value stood at 0.465 ± 0.051.

CAAUUCCUCUGGAUCUACUGGGUUUCCUUA: the “pre-steady-state target cleavage rate” value worked out at 0.281 ± 0.067.

Regarding CUAUUCCUCUAGGAUCUACUGGGUUACCUAA, the “pre-steady-state target cleavage rate” value came out at 0.278 ± 0.041.

On to CUUAUGCUCUGGAUCUACUGGGUUACGUAA, for which the “pre-steady-state target cleavage rate” value came out at 0.534 ± 0.042.

Take CUAUUCCUCUGGAUGUACUGGGUUACCUUA: the “pre-steady-state target cleavage rate” value turned out to be 0.403 ± 0.043.

As for CAAAUCCUCUGGAUCUACUGGGUUACGUAA, the “pre-steady-state target cleavage rate” value was determined as 0.555 ± 0.064.

On to CUUAACCUCUCGAUCUUCUGGGUUACCUAA, for which the “pre-steady-state target cleavage rate” value amounted to 0.47 ± 0.044.

On to CUUUUCCUCAGGAUCUACUGCGUUACCUAA, for which the “pre-steady-state target cleavage rate” value was determined as 0.524 ± 0.062.

Regarding GAAUUCCUCUCGAUCUACUGCGUUACCUAA, the “pre-steady-state target cleavage rate” value amounted to 0.691 ± 0.063.

CUUAUCCUCUGGAUCUACUGUGUUACCUAA: the “pre-steady-state target cleavage rate” value came to 0.722 ± 0.074.

GAAUUCCUCCGGAUCUACUGGGUUACCUAA: the “pre-steady-state target cleavage rate” value worked out at 0.407 ± 0.058.

Take CGAUUCCUCUGGAUCUACUGGGUUACCUAA: the “pre-steady-state target cleavage rate” value was determined as 0.329 ± 0.048.

As for CUAUACCUCUGGAUCUACUGGGUUACGUAA, the “pre-steady-state target cleavage rate” value worked out at 0.674 ± 0.032.

GUAUUCCUCUCGAUCUACUGGGUUACCUAA: the “pre-steady-state target cleavage rate” value turned out to be 0.193 ± 0.044.

Turning to CUUUUCCUCUGGAUCUACUGCGUAACCUAA, the “pre-steady-state target cleavage rate” value stood at 0.174 ± 0.032.

Regarding CAUUUCCUCAGGAUCUACUGGGUUACCUAA, the “pre-steady-state target cleavage rate” value is 0.701 ± 0.054.

Regarding CUAUACCUCUGGAUCUACUGCGUUACCUAA, the “pre-steady-state target cleavage rate” value was 0.732 ± 0.066.

In the case of CUUUUCCUCUCGAUCUUCUGGGUUACCUAA, the “pre-steady-state target cleavage rate” value turned out to be 0.63 ± 0.051.

For CUUAACCUCUGGAUCUACUGAGUUACCUAA, the “pre-steady-state target cleavage rate” value is 0.646 ± 0.047.

Regarding CUUAAGGAGACCUUCCUACUGGGUUACCUAA, the “pre-steady-state target cleavage rate” value was 0.00294 ± 0.0029.

Regarding CUUUUCCUCUGGAUCUACGGGUUACCUAA, the “pre-steady-state target cleavage rate” value turned out to be 0.0476 ± 0.0059.

Regarding GAAUACCUCUGGAUGUACUGGGUUACCUAA, the “pre-steady-state target cleavage rate” value was 0.251 ± 0.044.

With CUAUUCCUCUGGCAUCUACUGGGUUACCUAA, the “pre-steady-state target cleavage rate” value stood at 0.399 ± 0.1.

As to CUUAAGGAGAGCGAUCUACUGGGUUACCUAA, the “pre-steady-state target cleavage rate” value came to 0.00514 ± 0.003.

As to CUAAACCUCUGGAUCUACUGGGUUACCUAA, the “pre-steady-state target cleavage rate” value was 0.266 ± 0.04.

CUUAUCCUCUGGAUACUACUGGGUUACCUAA: the “pre-steady-state target cleavage rate” value amounted to 0.419 ± 0.059.

Regarding CUUAACCUCUGAAUCUACUGGGUUACCUAA, the “pre-steady-state target cleavage rate” value came to 0.158 ± 0.019.

Regarding CUUAUCCUCUCCAUCUACUGGGUUACCUAA, the “pre-steady-state target cleavage rate” value turned out to be 0.422 ± 0.033.

Turning to GAAUACCUCUGGAUCUACUGGGUAACCUAA, the “pre-steady-state target cleavage rate” value was 0.168 ± 0.035.

With CAAUUCCACUGGAACUACUGGGUUACCUAA, the “pre-steady-state target cleavage rate” value amounted to 0.408 ± 0.042.

CUUUUCCUCUGGAUCUACUGGGAUUCCUAA: the “pre-steady-state target cleavage rate” value was determined as 0.087 ± 0.033.

CUAUUCCUCUGGAUCUACUGGGUUACCAUA: the “pre-steady-state target cleavage rate” value came to 0.413 ± 0.054.

As to GAAUUCCUCUUGAUCUACUGGGUUACCUAA, the “pre-steady-state target cleavage rate” value turned out to be 0.74 ± 0.037.

Take GAAUACCUCAGGAUCUACUGGGUUACCUAA: the “pre-steady-state target cleavage rate” value came out at 0.421 ± 0.043.

With CUUUUCCUCAGGAUCUACUGGGUUAGCUAA, the “pre-steady-state target cleavage rate” value turned out to be 0.133 ± 0.041.

As to GAAUUCCUCUGGAUGUACUGGGUUACCUAA, the “pre-steady-state target cleavage rate” value worked out at 0.352 ± 0.045.

Regarding CAAUUCCUCUUGAUCUACUGGGUUACCUAA, the “pre-steady-state target cleavage rate” value was determined as 0.866 ± 0.044.

With CUUUUCCUCUUGAUCUACUGGGUUACCUAA, the “pre-steady-state target cleavage rate” value turned out to be 0.705 ± 0.039.

Consider CUUUUCCUCUGGAUCAACUGGGUUUCCUAA, for which the “pre-steady-state target cleavage rate” value came out at 0.165 ± 0.034.

CUUAAGGUCUGGAUGUUCUGGGUUACCUAA: the “pre-steady-state target cleavage rate” value is 0.05 ± 0.018.

In the case of CAAUUCCUCUGGUCUACUGGGUUACCUAA, the “pre-steady-state target cleavage rate” value was determined as 0.369 ± 0.088.

CAAUUCCUCUCGAUCUACUCGGUUACCUAA: the “pre-steady-state target cleavage rate” value is 0.22 ± 0.022.

With CUUAACCUCUCGAUCUACUGCGUUACCUAA, the “pre-steady-state target cleavage rate” value was found to be 0.614 ± 0.057.

With CUAUUCCUCUGGGAUCUACUGGGUUACCUAA, the “pre-steady-state target cleavage rate” value worked out at 0.514 ± 0.042.

In the case of CUUUUCCUCUCCAUCUACUGGGUUACCUAA, the “pre-steady-state target cleavage rate” value worked out at 0.554 ± 0.044.

As for CUAUUCCUCUGGAUGUACUGGGUUACCUAA, the “pre-steady-state target cleavage rate” value came out at 0.533 ± 0.041.

Regarding CUUUUCCUCUCGAUGUACUGGGUUACCUAA, the “pre-steady-state target cleavage rate” value stood at 0.592 ± 0.043.

GAAUUCCUCUGGAUCUUCUGGGUUACCUAA: the “pre-steady-state target cleavage rate” value is 0.274 ± 0.047.

Take CUUUUCCACUGGAUCUACAGGGUUACCUAA: the “pre-steady-state target cleavage rate” value turned out to be 0.248 ± 0.016.

In the case of GAAUUCCUCUCGAUCUACUGGGUUACCUUA, the “pre-steady-state target cleavage rate” value was 0.629 ± 0.069.

Take CUUAAGGAGUGGAUCUACACCGUUACCUAA: the “pre-steady-state target cleavage rate” value was determined as 0.0034 ± 0.0022.

Take CUUUUCCUCUGGAUCUACACCGUUACCUAA: the “pre-steady-state target cleavage rate” value is 0.0786 ± 0.0085.

For GAAAUCCUCAGGAUCUACUGGGUUACCUAA, the “pre-steady-state target cleavage rate” value came out at 0.446 ± 0.051.

Turning to CUUAACCUCUGGAUAUACUGGGUUACCUAA, the “pre-steady-state target cleavage rate” value was 0.552 ± 0.042.

Regarding CUUAACCUCUCGAUGUACUGGGUUACCUAA, the “pre-steady-state target cleavage rate” value is 0.421 ± 0.029.

Turning to GAAUUCCUCUCGGAUCUACUGGGUUACCUAA, the “pre-steady-state target cleavage rate” value turned out to be 0.442 ± 0.048.

As to CUAUUCCUCUGGUUCUACUGGGUUUCCUAA, the “pre-steady-state target cleavage rate” value is 1.05 ± 0.44.

As for CAAUUCCUCUCGAUCAACUGGGUUACCUAA, the “pre-steady-state target cleavage rate” value was 0.721 ± 0.053.

CUUAAGGUCUGGAUCUACUGGGUUAGCCUAA: the “pre-steady-state target cleavage rate” value is 0.185 ± 0.025.

For the sequence CUUUUCCUCUGGAUAUACUGGGUUACCUAA, the “pre-steady-state target cleavage rate” value came out at 0.628 ± 0.04.

In the case of GAAUUCCACUGGAUCUACUCGGUUACCUAA, the “pre-steady-state target cleavage rate” value was 0.193 ± 0.022.

With CUAUUCCUCUGGUUCUACUGGGUAACCUAA, the “pre-steady-state target cleavage rate” value was found to be 0.156 ± 0.033.

On to GAAUUCCUCUGGAUCUACUGGGUUUCCUAA, for which the “pre-steady-state target cleavage rate” value was 0.27 ± 0.047.

For CUAUUCCUCUGGAUCUUCUGGGUUACCUAA, the “pre-steady-state target cleavage rate” value amounted to 0.412 ± 0.054.
